Results on 21 molecules are retold here after PubChem BioAssay AID720518 (National Center for Advancing Translational Sciences (NCATS), 2013).

Structures are written as SMILES. Results filed as inconclusive are left out. Entries that show only a call come without a potency. Activity calls are given as the source filed them. Calls come from the whole dose curve.

The nature of this experiment: qHTS for Inhibitors of Cell Surface uPA Generation: Wild-type Protective Antigen (WT-PrAg) Counterscreen for Cherry-picked Compounds. The settings on record: cells, WT protective antigen toxicity counterscreen; series mostly up to 115 µM. On the technique in general: In qHTS, concentration-response curves come from the screen itself.
Regarding `CCOc1ccc(CCNC(=O)Cc2ccc(NC3=NC4CS(=O)(=O)CC4S3)cc2)cc1OCC` (stereo unspecified), the Potency result was “inactive”.
As to `COc1ccccc1CNC(=O)CCCn1nc(C)c2c(C)n(-c3ccccc3)nc2c1=O`, the Potency result was “inactive”.
The entry for `CCOc1ccccc1C(=O)NC1CCN(CC(=O)Nc2cc(OC)ccc2OC)CC1` is “inactive”.
In the case of `O=C(Nn1cnnc1)c1ccc(Cl)c(Cl)c1`, the Potency entry is “inactive”.
The entry for `CCCCn1c(C2CCCCC2)nc2cc3[nH]c(=O)c(C(C)C)nc3cc21` is “inactive”; for `CCCN1CCN(C2CCCCC2NS(=O)(=O)c2ccc(Cl)cc2)CC1` (stereo unspecified) it is “inactive”; for `CC(=O)COc1ccc2c(-c3cccc([N+](=O)[O-])c3)cc(=O)oc2c1` it is “inactive”.
The result for `COc1ccc(Nc2nc(-c3ccccc3)c(C(=O)Nc3cccnc3)s2)cc1` reads “inactive”; that for `Cc1ccc(NC2CCCN(C(=O)Cc3nonc3C)C2)cc1C` (stereo unspecified), “inactive”.
Regarding `N#Cc1ccccc1Sc1ccccc1C(=O)Nc1ccc(Br)cc1`, the Potency result was “inactive”.
With `COc1ccc(CCNC(=O)Cn2c(=O)n(-c3cc(F)ccc3F)c(=O)c3sccc32)cc1OC`, the Potency entry was “inactive”.
The result for `COc1ccc(C)cc1NC(=O)CSCc1cc(=O)n2c(C)csc2n1` reads “inactive”; that for `Cc1c(C(=O)N2CCN(S(=O)(=O)c3cccs3)CC2)oc2ccc(F)cc12`, “inactive”; that for `COc1ccccc1C(=O)NCc1ccccc1`, “inactive”.
The entry for `O=C(O)COc1ccccc1/C=N/NC(=O)CNC(=O)c1ccco1` is “inactive”.
Regarding `COc1ccc(C2=NOC(CNC(N)=S)C2)cc1` (stereo unspecified), the Potency result was “inactive”.
The result for `O=c1[nH]c2c(s1)C(c1ccc(O)cc1)C1C3CCC(C3)C1S2` (stereo unspecified) reads “inactive”.
The entry for `CCOc1cc(C(=O)OCC(=O)c2cc(C)n(CC3CCCO3)c2C)ccc1OCC(=O)N1CCOCC1` (stereo unspecified) is “inactive”; for `COc1cc(F)ccc1S(=O)(=O)n1c(C)nc2ccccc21` it is “inactive”; for `CC1(C)S[C@@H]2[C@H](NC(=O)C(C(=O)O)c3ccccc3)C(=O)N2[C@H]1C(=O)O` (stereo partly specified) it is “inactive”.
The result for `COc1ccc(OC)c(N2C(=O)CC(Cc3cc(C)cc(C)c3)C2=O)c1` (stereo unspecified) reads “inactive”.
